Inhibition data for 62 compounds are collected here from ChEMBL document CHEMBL1157539, “Thousands of chemical starting points for antimalarial lead identification” (Nature, 2010).

Holding throughout (assay type): functional
Assay [1] deals with Plasmodium falciparum. Kind of assay: GSK_TCMDC: Inhibition of Plasmodium falciparum 3D7 in whole red blood cells, using parasite LDH activity as an index of growth. Test compounds present at 2uM.
In assay [2] the test system is Plasmodium falciparum. Nature of the assay: GSK_TCMDC: Inhibition of Plasmodium falciparum Dd2 in whole red blood cells, using parasite LDH activity as an index of growth. Test compounds present at 2uM.
In assay [3] the test system is HepG2. Kind of assay: GSK_TCMDC: Percent inhibition of human HepG2 cell line. Test compounds present at 10uM.

A word on the Inhibition: it is the share of the control response that was lost under treatment. High values mean a response far below the control, low ones a response near the control.

The structures appear in SMILES notation. “And” between values parts separate entries of the source, which are not always exact repeats. Equal entries are not always repeated.

Consider `O=C1NC(=O)C(c2cccc(NC(=O)c3ccncc3)c2)=C1c1ccccc1`, for which the Inhibition in assay [1] stood at 100%; in assay [2], 0%; in assay [3] it was 5%.
`NC1CCN(CCNCc2cccc(-c3ccc(-c4nc5cc(C(F)(F)F)ccc5[nH]4)cc3)c2)C1.O=C(O)C(F)(F)F` (stereo unspecified): the results for the Inhibition in assay [1], in assay [2] and in assay [3] were 98%, 75% and 19%, respectively.
Regarding `CCCc1cc(NCc2ccncc2)nc(Nc2ccc(F)cc2)n1`, the Inhibition in assay [1] amounted to 90%; in assay [2], 6%; in assay [3], 9%.
Consider `O=C(Nc1cccc(-c2nn3ccccc3c2-c2ccnc(Nc3ccccc3)n2)c1)c1cc(F)ccc1F`, for which the values for the Inhibition in assay [1], in assay [2] and in assay [3] were 98%, 75% and 8%, respectively.
On to `NC1=NC(c2ccccc2)(c2cccc(O)c2)C(=O)N1CCCc1ccccc1` (stereo unspecified), for which the Inhibition in assay [1] is 85% and 98%; in assay [2], 38% and 93%; in assay [3] it was 0%.
Consider `CC1CN(c2cnn(Cc3ccc(NC(=O)Nc4ccc(-c5ccccc5)cc4)cc3)c(=O)c2Cl)CC(C)N1.O=C(O)C(F)(F)F` (stereo unspecified), for which the Inhibition in assay [1] stood at 100%; in assay [2] it was 46%; in assay [3], 82%.
For the compound `O=C(NCCN1CCCC1)c1cccc(-c2ccc(-c3nc4cc(F)ccc4[nH]3)cc2)c1`, the Inhibition in assay [1] was found to be 99%; in assay [2] it was 85%; in assay [3], 33%.
As to `COC(=O)COc1cc(C(=O)NCCCCN2CCC(c3ccc4c(c3OC)CCCC4)CC2)ccc1-c1ccc(Cl)cc1`, the Inhibition in assay [1] was 97%; in assay [2] it was 21%; in assay [3], 32%.
The matching figures for `Nc1nc(N)c2c(ccc3c2ccn3Cc2ccc(F)cc2)n1`: 97%, 96% and 66%.
On to `NC1CCN(Cc2ccc(-c3ccc(-c4nc5cc(F)ccc5[nH]4)s3)cc2)C1.O=C(O)C(F)(F)F` (stereo unspecified), for which the Inhibition in assay [1] was determined as 100%; in assay [2], 98%; in assay [3], 32%.
As to `Cc1cc(Nc2ccc(O)cc2)nc2cccc(O)c12`, the figures for the Inhibition in assay [1], in assay [2] and in assay [3] were 99%, 28% and 22%, respectively.
The matching figures for `CN(C(=O)C1(c2ccc(Cl)cc2)CC1)C1CCN(CCCCCNC(=O)/C=C/c2ccc(Cl)c(Cl)c2)CC1`: 88%, 0% and 91%.
The like results for `CS(=O)(=O)c1ccc(CCNCc2ccc(-c3cccc(-c4nc5ccccc5[nH]4)c3)cc2)cc1.O=C(O)C(F)(F)F` were, in that order, 100%, 99% and 40%.
The like results for `Nc1nc(N)c2c(Oc3cccc4ccccc34)cccc2n1` were, in that order, 96%, 10% and 42%.
On to `CCN(CC)CCCNc1nccc(N2CCc3ncnc(Nc4ccc(OCc5cccc(F)c5)c(Cl)c4)c3C2)n1`, for which the figures for the Inhibition in assay [1], in assay [2] and in assay [3] were 100%, 95% and 100%, respectively.
Turning to `O=C(c1cc2ccccc2o1)N1CCc2cc3nccc(N4CCN5CCC[C@H]5C4)c3cc21`, the Inhibition in assay [1] came to 99%; in assay [2] it was 100%; in assay [3] it was 62%.
For the compound `CCN1CCC(N(Cc2ccc(-c3ccc(Cl)cc3)cc2)C(=O)Cn2c(CCc3cccc(F)c3F)cc(=O)c3ccccc32)CC1.O=C(O)C(O)C(O)C(=O)O`, the figures for the Inhibition in assay [1], in assay [2] and in assay [3] were 99%, 95% and 100%, respectively.
For the compound `COc1ccc2ncc(F)c(CCN3C4CCC3CC(NCc3ccc5c(c3)OCCO5)C4)c2n1.Cl` (stereo unspecified), the Inhibition in assay [1] is recorded as 100%; in assay [2], 35%; in assay [3] it was 27%.
For the compound `CCCOc1cc(OCCC)cc(-c2cc(=O)c3ccccc3[nH]2)c1`, the Inhibition in assay [1] was 99%; in assay [2], 96%; in assay [3] it was 33%.
As for `COc1c(C(=O)NC2CCN(Cc3ccccc3)C2)cnc2ccccc12.Cl` (stereo unspecified), the Inhibition in assay [1] amounted to 86%; in assay [2], 12%; in assay [3], 2%.
Turning to `O=C(Nc1cccc(-c2ccc(-c3nc4cc(F)ccc4[nH]3)cc2)c1)c1ccncc1`, the figures for the Inhibition in assay [1], in assay [2] and in assay [3] were 100%, 96% and 52%, respectively.
Take `O=C(NC1CCC(N2CCC(c3nc4ccccc4s3)CC2)CC1)c1cc2ccccc2[nH]1` (stereo unspecified): the Inhibition in assay [1] worked out at 94%; in assay [2], 37%; in assay [3], 23%.
For the compound `CS(=O)(=O)c1ccc2c(c1)CCN(CCC1CCC(NC(=O)C(=Cc3ccc(Cl)cc3Cl)c3ccc(-c4ccccc4)cc3)CC1)CC2` (stereo unspecified), the Inhibition was 81% in assay [1], 16% in assay [2] and 33% in assay [3].
The like results for `COc1cc2c(cc1NC(=O)CN1CCN(C(=O)c3ccco3)CC1)oc1ccccc12` were, in that order, 96%, 96% and 13%.
With `CCCCc1ccc(C(=O)Nc2ccc3nc(N4CCN(CC)CC4)cc(C)c3c2)cc1`, the Inhibition in assay [1] was determined as 91%; in assay [2] it was 13%; in assay [3], 32%.
Turning to `COc1ccc(-c2ccc(NC(=O)c3ccc(C#N)cc3)cc2)cc1CN1CCNCC1.O=C(O)C(F)(F)F`, the Inhibition in assay [1] is 96%; in assay [2], 42%; in assay [3] it was 23%.
As for `CN1CCC(Oc2ccc(CN3CC[C@H](NC(=O)c4cccc(C#N)c4)C3)c3ccccc23)C1.O=C(O)C(F)(F)F` (stereo partly specified), the Inhibition in assay [1] was found to be 97%; in assay [2] it was 30%; in assay [3], 10%.
Turning to `Cc1ccc(O)cc1Nc1ccnc2cc(-c3ccccc3)ccc12.Cl`, the Inhibition was determined as 100% in assay [1], 99% in assay [2] and 45% in assay [3].
With `CC(C)c1nc2c(N)nc(N)nc2nc1N`, the Inhibition in assay [1] amounted to 84%; in assay [2], 0%; in assay [3], 64%.
In the case of `CC=CC1CCNC(C(O)c2ccnc3ccc(OC)cc23)C1` (stereo unspecified), the Inhibition is 91% in assay [1], 1% in assay [2] and 0% in assay [3].
For `O=C1Nc2cccc3c2C1(CCCCN1CCC(c2c(-c4ccccc4)[nH]c4ccccc24)CC1)CCC3` (stereo unspecified), the figures for the Inhibition in assay [1], in assay [2] and in assay [3] were 84%, 33% and 18%, respectively.
The matching figures for `N=C(NCc1ccc(O)cc1)Nc1nc(-c2ccc(OCCCn3ccnc3)cc2)cs1`: 100%, 89% and 13%.
As to `Clc1ccc(CNCCCCCCNCc2ccc(Cl)cc2)cc1.O=C(O)c1ccc2ccccc2c1O`, the Inhibition in assay [1] is listed as 96%; in assay [2], 28%; in assay [3] it was 53%.
On to `CCCCN1CCCC[C@H]1[C@@H](O)c1ccnc2ccc(OCC)cc12`, for which the Inhibition in assay [1] is recorded as 100%; in assay [2] it was 88%; in assay [3], 6%.
The like results for `O=c1cc(NCCCNCc2cc(C(F)(F)F)ccc2Cl)[nH]c2ccccc12` were, in that order, 90%, 20% and 25%.
With `O=C(O)C(F)(F)F.c1cc(CN2CCCCC2)cc(-c2ccc(-c3nc4ccccc4[nH]3)cc2)c1`, the Inhibition in assay [1] turned out to be 100%; in assay [2], 88%; in assay [3], 9%.
Consider `O=c1cc(NCCCNCc2cccc(OC(F)(F)C(F)F)c2)[nH]c2ccccc12`, for which the Inhibition in assay [1] came out at 81%; in assay [2] it was 7%; in assay [3], 6%.
Consider `COc1cc(NC(=O)CCCCCCCCN2CCN(C)CC2)c2ncccc2c1`, for which the Inhibition was 82% in assay [1], 36% in assay [2] and 8% in assay [3].
The like results for `O=S(=O)(Nc1cccc(CCN2CCC(N3CCCCC3)CC2)c1)c1cccc(C(F)(F)F)c1` were, in that order, 100%, 13% and 25%.
The like results for `Cc1nc(C)c(-c2ccc(Oc3ccc(Cl)cc3Cl)cc2)c(O)c1Br` were, in that order, 98%, 94% and 3%.
`Br.N=C(N)c1ccc(C(=O)Nc2cccc(C(=N)N)c2)cc1`: the Inhibition in assay [1] is listed as 88%; in assay [2], 82%; in assay [3], 13%.
The matching figures for `Cc1cccc(C)c1C1CCN(C2CCC(NC(=O)/C=C/c3ccccc3)CC2)CC1` (stereo unspecified): 100%, 45% and 42%.
`O=C(N[C@H](Cc1ccc(Cl)cc1)C(=O)N1CCN(c2ccnc3cc(Cl)ccc23)CC1)[C@H]1Cc2ccccc2CN1.O=C(O)C(F)(F)F`: the Inhibition turned out to be 85% in assay [1], 41% in assay [2] and 16% in assay [3].
The like results for `Cc1cc(N[C@@H](CC(C)C)C(=O)NCc2cccs2)nc(Nc2ccccc2)n1.O=C(O)C(F)(F)F` were, in that order, 100%, 57% and 18%.
For `CCOc1ccc(/C=C/C(=O)Nc2cccc3c2CCN(C)C3)cc1.Cl`, the figures for the Inhibition in assay [1], in assay [2] and in assay [3] were 92%, 3% and 0%, respectively.
Take `CCN(CC)CCN(Cc1ccc(-c2ccc(C(F)(F)F)cc2)cc1)C(=O)Cn1c(CCc2cccc(F)c2F)nc(=O)c2ccc(F)cc21.O=C(O)C(O)C(O)C(=O)O`: the values for the Inhibition in assay [1], in assay [2] and in assay [3] were 98%, 41% and 14%, respectively.
For the compound `CCC(=O)OC(CCN(CC)CC)(c1ccccc1)c1ccccc1`, the Inhibition in assay [1] is reported as 98%; in assay [2], 6%; in assay [3] it was 30%.
In the case of `O=C(Nc1ccc(-c2ccc(-c3nc4ccccc4[nH]3)s2)cc1)Nc1ccsc1`, the figures for the Inhibition in assay [1], in assay [2] and in assay [3] were 100%, 54% and 25%, respectively.
For `O=C(CCOc1ccccc1)NCC1CCCO1` (stereo unspecified), the results for the Inhibition in assay [1], in assay [2] and in assay [3] were 92%, 0% and 0%, respectively.
For `CC(=O)c1ccc(NC(=O)Nc2ccc3nccc(N4CCN(C)CC4)c3c2)cc1`, the Inhibition in assay [1] worked out at 100%; in assay [2] it was 93%; in assay [3], 2%.
With `Cc1cc(-c2cccc(CNCc3ccc(F)cc3)c2)ccc1S(=O)(=O)NCCN1CCCC1.O=C(O)C(F)(F)F`, the Inhibition in assay [1] stood at 100%; in assay [2] it was 64%; in assay [3], 49%.
For the compound `CC(C)(CNCc1ccc(F)c(F)c1)c1nc(-c2ccc(Cl)c(O)c2)c(-c2ccncc2)[nH]1.Cl`, the Inhibition in assay [1] worked out at 100%; in assay [2], 89%; in assay [3] it was 74%.
As to `COc1ccc(-c2cccc(NC(=O)c3ccc(Cl)cc3)c2)cc1CN1CCCN(C)CC1.O=C(O)C(F)(F)F`, the Inhibition came to 100% in assay [1], 95% in assay [2] and 29% in assay [3].
Turning to `CC(C)(CNCc1ccc(F)c(F)c1)c1nc(-c2ccnc(N)n2)c(-c2ccc(Cl)c(O)c2)[nH]1.Cl`, the Inhibition in assay [1] is given as 99%; in assay [2], 79%; in assay [3] it was 41%.
`CC1(C)N=C(N)N=C(N)N1OCCCc1ccccc1.Cl`: the figures for the Inhibition in assay [1], in assay [2] and in assay [3] were 96%, 94% and 64%, respectively.
`O=C(/C=C/c1ccc(Cl)c(Cl)c1)NCCCCCN1CCCC(C(=O)Nc2ccc(Cl)cc2)C1` (stereo unspecified): the Inhibition in assay [1] was 98%; in assay [2], 0%; in assay [3], 35%.
The matching figures for `CCC(C)C#Cc1c(C)nc(N)nc1N` (stereo unspecified): 96%, 0% and 53%.
As for `CN1CCCN(Cc2ccc(-c3ccc(NC(=O)c4cccc(Cl)c4)cc3)cc2)CC1.O=C(O)C(F)(F)F`, the Inhibition was determined as 95% in assay [1], 64% in assay [2] and 55% in assay [3].
The matching figures for `CCOc1ccc(-n2nc3c(Cl)nnc(-c4ccccc4)c3c2-c2ccccc2)cc1`: 96%, 99% and 0%.
For the compound `Cc1cccc2nc(-c3ccc(-c4ccc(CNCCN5CCNCC5)cc4)s3)[nH]c12.O=C(O)C(F)(F)F`, the values for the Inhibition in assay [1], in assay [2] and in assay [3] were 88%, 0% and 30%, respectively.
With `C[C@H](NC(=O)c1c(CN2CCC(N3CCCCC3=O)CC2)c(-c2cccs2)nc2ccccc12)C1CCCCC1`, the values for the Inhibition in assay [1], in assay [2] and in assay [3] were 91%, 73% and 8%, respectively.
The like results for `Cl.OC(CNCCCCCCNCC(O)c1ccc(Cl)c(Cl)c1)c1ccc(Cl)c(Cl)c1` (stereo unspecified) were, in that order, 90%, 17% and 99%.
